Only some compounds are listed: those with a hit (about 10% of all), similar ones and a draw of the others.
NIH3T3 tox: NIH 3T3 cell cytotoxicity; Potency, µM (highest dose often 96.7 µM), hits mostly inhibitors; NIH 3T3 viability, CellTiter-Glo ATP luminescence, 48-72 h; 4.3% of 94,000 active; note: nearly all actives have a fitted effect of over 55% in size
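Viability of NIH 3T3 cells after 48 or 72 hr compound treatment at 37 °C was assessed by CellTiter-Glo, with luminescence imaged following a 10 min room-temperature step.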
hNpr1 antagonist: human Npr1 receptor antagonism | AID 1347048 | HEK293 hNpr1 GloSensor cGMP, ANP-stimulated luminescence | Potency, µM (highest dose often 46.3 µM), usual class: inhibitors | 1.6% of 76,000 active; calls by dose curve; note: nearly all actives have a fitted effect of over 60% in size
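HEK293 cells stably expressing human Npr1 and cGMP GloSensor pGS-40F, loaded 2 h with 2% GloSensor reagent, given compound 30 min at room temperature. Luminescence read before and 20 min after 0.1 nM hNppA.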
HEK cytotox: HEK 293 cell cytotoxicity. AID 1345083. Potency, µM (series often up to 115 µM), hits mostly inhibitors. 6.6% of 94,000 active. HEK 293 viability, ATP luminescence (CellTiter-Glo), 48-72 h; note: nearly all actives have a fitted effect of over 60% in size
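ATP-coupled CellTiter-Glo luminescence served as viability read-out, recorded 10 min after reagent addition at room temperature. HEK 293 cells, 250 cells/well, had been incubated with pintool-transferred compound for 48 or 72 hr at 37 degree Celsius.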
Luciferase inh: blocks purified firefly luciferase enzyme activity; P08659; Potency, µM (titrated, usually from 115 µM), most hits filed as inhibitors; purified P. pyralis luciferase, luminescence, biochemical; 2.5% of 76,000 active; note: nearly all actives have a fitted effect of over 65% in size
Target sequence (P08659 whole entry, looked up): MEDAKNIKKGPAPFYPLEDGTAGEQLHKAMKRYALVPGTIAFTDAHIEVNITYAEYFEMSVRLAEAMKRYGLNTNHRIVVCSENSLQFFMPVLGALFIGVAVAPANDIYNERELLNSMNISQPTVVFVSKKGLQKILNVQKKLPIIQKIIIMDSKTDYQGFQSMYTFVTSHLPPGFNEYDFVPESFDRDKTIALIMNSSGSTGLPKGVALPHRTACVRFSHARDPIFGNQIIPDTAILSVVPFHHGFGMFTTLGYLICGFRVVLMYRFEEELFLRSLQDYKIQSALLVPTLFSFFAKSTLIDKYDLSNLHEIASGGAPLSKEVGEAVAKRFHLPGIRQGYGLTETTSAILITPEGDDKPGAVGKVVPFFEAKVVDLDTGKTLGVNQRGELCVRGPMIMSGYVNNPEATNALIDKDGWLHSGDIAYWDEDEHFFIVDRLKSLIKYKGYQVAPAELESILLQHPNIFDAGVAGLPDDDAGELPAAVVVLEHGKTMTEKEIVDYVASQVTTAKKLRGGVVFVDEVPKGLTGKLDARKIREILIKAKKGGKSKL
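Luminescence read by CCD imaging after purified firefly luciferase (10nM final) was added to substrate buffer holding 10uM D-luciferin and 10uM ATP, pH 7.5, pre-dosed with compound.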
GPT2 inh: inhibitors of human GPT2 alanine aminotransferase. Recombinant GPT2, coupled pyruvate oxidase/HRP Amplex Red fluorescence. Potency, µM (top dose mostly 57.7 µM), most hits filed as inhibitors. 0.25% of 100,000 active; note: nearly all actives have a fitted effect of over 60% in size
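Fluorescence read-out: pyruvate from GPT2 turnover coupled to pyruvate oxidase, HRP and Amplex Red (0.2mM ThPP, 0.2U/mL PO and HRP, 50uM Amplex final). Substrates 250uM a-KG, 2mM L-alanine; enzyme 10ng/uL; 30 min RT.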
NPR1 antag cnf: confirmation of human Npr1 natriuretic peptide receptor antagonists; AID 1347044; Potency, µM (titrated, usually from 57.6 µM), actives largely listed as inhibitors; shares compounds with hNpr1 antagonist; HEK293 hNpr1 cGMP GloSensor luminescence, ANP-stimulated; 76% of 1,400 active; calls by dose curve; note: nearly all actives have a fitted effect of over 70% in size
NPR2 antag: antagonizes human Npr2, subtype selectivity check; shares compounds with hNpr1 antagonist; 67% of 1,400 active; Potency, µM (doses to about 57.6 µM), hits mostly inhibitors; HEK293 hNpr2 GloSensor cGMP luminescence, CNP-stimulated; calls by dose curve; note: nearly all actives have a fitted effect of over 70% in size
FLuc inh counter: FLuc enzyme inhibition, Npr1 counter-screen; 0.7% of 1,400 active; AID 1347047; purified FLuc enzyme, luminescence, Km substrate; Potency, µM (highest dose often 57.6 µM), most hits filed as inhibitors; shares compounds with hNpr1 antagonist
GloSensor cGMP: control cell line activity, Npr1 antagonist counter-screen; shares compounds with hNpr1 antagonist; 69% of 1,400 active; Potency, µM (highest dose often 57.6 µM), usual class: inhibitors; HEK293 GloSensor cGMP, SNP-stimulated, luminescence; calls by dose curve; note: nearly all actives have a fitted effect of over 70% in size
Each line names hits and unclear results; the compound was inactive in the other large screens (follow-up assays come after a bar, where shown). Unless noted, calls come from the whole dose curve; as a rule, active = well fitted curve in the direction sought with a large enough effect; inconclusive = small, poorly fitted or top-dose-only effect, or another doubt; inactive = no such curve, though single readings can be large; an effect the other way counts as inactive or inconclusive.

CC(C)Oc1ccc(CNC(=O)c2cc3n(n2)CC(c2ccc(Cl)cc2)OC3)cc1 (stereo not drawn)	NIH3T3 tox inconclusive, hNpr1 antagonist inconclusive, HEK cytotox inconclusive, GPT2 inh inconclusive | NPR1 antag cnf inconclusive | NPR2 antag inactive | FLuc inh counter inactive | GloSensor cGMP inactive
CCC1=C(C(=O)OC)C(c2ccccc2F)N2C(CC(=O)N3CCCC3)=CSC2=N1 (stereo not drawn)	hNpr1 antagonist inconclusive | NPR1 antag cnf inactive | NPR2 antag inconclusive | FLuc inh counter inactive | GloSensor cGMP inconclusive
CN(Cc1ccccc1)C1CCOC2(CCN(S(=O)(=O)c3ccc(F)cc3)CC2)C1 (stereo not drawn)	NIH3T3 tox inconclusive, HEK cytotox inconclusive
O=C(NCc1ccc(F)cc1)c1ccc2nnc(C3CCCC3)n2c1	NIH3T3 tox inconclusive, HEK cytotox inconclusive (no result: hNpr1 antagonist, Luciferase inh)
COc1ccc(CCC(=O)N2CCC[C@H]2c2nc(-c3ccccc3Cl)no2)cc1	NIH3T3 tox inconclusive, hNpr1 antagonist 12.6µM, HEK cytotox inconclusive | NPR1 antag cnf 24.3µM | NPR2 antag inconclusive | FLuc inh counter inactive | GloSensor cGMP 27.3µM
O=C(Cc1c[nH]c2ncc(-c3ccccc3)cc12)N1CCCC1	NIH3T3 tox inconclusive, hNpr1 antagonist inconclusive, HEK cytotox inconclusive | NPR1 antag cnf 28µM | NPR2 antag inconclusive | FLuc inh counter inconclusive | GloSensor cGMP inconclusive
COC(=O)CNC(=O)C1CN(S(=O)(=O)c2cccs2)CC12CCCCC2 (stereo not drawn)	none
O=C(CCC1CCN(C(=O)c2ccoc2)CC1)N1CCC(Cc2ccccc2)CC1	NIH3T3 tox inconclusive, HEK cytotox inconclusive | NPR1 antag cnf inconclusive | NPR2 antag inactive | FLuc inh counter inactive | GloSensor cGMP inconclusive
COc1cc(OC)cc(C(=O)N2CCC(Cc3nc(-c4ccc(F)cc4)no3)CC2)c1	NIH3T3 tox inconclusive, hNpr1 antagonist 13µM, HEK cytotox 32µM | NPR1 antag cnf 15µM | NPR2 antag 22µM | FLuc inh counter inactive | GloSensor cGMP 15µM
CS(=O)(=O)c1ccc(CN2CC[C@@H](c3ccc4ccccc4c3)[C@H](O)C2)cc1	NIH3T3 tox inconclusive, hNpr1 antagonist inconclusive, HEK cytotox 39.8µM | NPR1 antag cnf inconclusive | NPR2 antag inconclusive | FLuc inh counter inactive | GloSensor cGMP 24.3µM
Cc1c(C(=O)N(C)Cc2cc(-c3cccnc3)no2)oc2c(F)cccc12	NIH3T3 tox inconclusive, hNpr1 antagonist inconclusive, HEK cytotox inconclusive | NPR1 antag cnf inconclusive | NPR2 antag inactive | FLuc inh counter inactive | GloSensor cGMP inactive
COc1ccc(N2CCN(c3nc(C(=O)NCc4ccc(C)cc4)cs3)CC2)cc1	hNpr1 antagonist 4.5µM, HEK cytotox 28µM | NPR1 antag cnf 7.7µM | NPR2 antag 11µM | FLuc inh counter inactive | GloSensor cGMP 8.6µM
COc1ccccc1OCCNC(=O)C1CCc2ncc(-c3ccc(F)cc3)n2C1 (stereo not drawn)	hNpr1 antagonist inconclusive, HEK cytotox inconclusive | NPR1 antag cnf 19µM | NPR2 antag 19µM | FLuc inh counter inactive | GloSensor cGMP inactive
COc1ccc(N2CCN(c3nc(C(=O)NCc4cccc(C)c4)cs3)CC2)cc1	NIH3T3 tox inconclusive, hNpr1 antagonist 16µM, HEK cytotox 18µM, GPT2 inh inconclusive | NPR1 antag cnf 15µM | NPR2 antag 15µM | FLuc inh counter inactive | GloSensor cGMP 12µM
CC1=NS(=O)(=O)N(C)C=C1C(=O)OCc1nc(-c2ccccc2)oc1C	NIH3T3 tox inconclusive, hNpr1 antagonist 10µM, HEK cytotox inconclusive | NPR1 antag cnf 12µM | NPR2 antag 14µM | FLuc inh counter inactive | GloSensor cGMP 11µM
O=C(c1cc(-c2ccccc2F)cc2c1OCCN2Cc1cccnc1)N1CCC1	NIH3T3 tox inconclusive, hNpr1 antagonist inconclusive, HEK cytotox inconclusive | NPR1 antag cnf inconclusive | NPR2 antag inconclusive | FLuc inh counter inactive | GloSensor cGMP inactive
Cc1cccc(-c2cnc3[nH]cc(CC(=O)N4CCOCC4)c3c2)c1	NIH3T3 tox inconclusive, hNpr1 antagonist 12.6µM, HEK cytotox inconclusive | NPR1 antag cnf 12.5µM | NPR2 antag 25µM | FLuc inh counter inactive | GloSensor cGMP 9.94µM
O=C(NCc1ccc(F)c(Cl)c1)c1cc2n(n1)CC(c1ccc(Cl)cc1)OC2 (stereo not drawn)	NIH3T3 tox inconclusive, hNpr1 antagonist inconclusive, HEK cytotox 35.5µM | NPR1 antag cnf inconclusive | NPR2 antag inactive | FLuc inh counter inactive | GloSensor cGMP inconclusive
CNC(=O)c1cccc(-c2cnc3[nH]cc(CC(=O)N(C)c4ccccc4)c3c2)c1	NIH3T3 tox 20µM, hNpr1 antagonist 28.2µM, HEK cytotox 44.7µM | NPR1 antag cnf 35.3µM | NPR2 antag 35.3µM | FLuc inh counter inactive | GloSensor cGMP 39.6µM
O=C([C@H]1CCCN1C(=O)c1ccc(F)cc1)N1CCC(N2CCOC2=O)CC1	none (no result: hNpr1 antagonist, Luciferase inh)
Cc1ccc(CNC(=O)N2CCCC(n3c(C)cnc3C3CCOCC3)C2)cc1 (stereo not drawn)	none
COc1ccc(CN2CCC(N3CC4CCCN4C3=O)CC2)cc1 (stereo not drawn)	none
COc1ccc(-c2noc(CC3CCN(C(=O)Cc4ccccc4Cl)CC3)n2)cc1	NIH3T3 tox inconclusive, hNpr1 antagonist 10µM, HEK cytotox inconclusive | NPR1 antag cnf 17.2µM | NPR2 antag 21.7µM | FLuc inh counter inactive | GloSensor cGMP 19.3µM
CCNC(=O)NC[C@@H]1C=C(C)[C@H](Cc2nnc(-c3ccccc3F)o2)C[C@H]1C(C)C	NIH3T3 tox inconclusive, HEK cytotox inconclusive
CC1(O)CCCN(c2ncc(C(C)(C)C(=O)O)c(N3CCOCC3)n2)C1 (stereo not drawn)	GPT2 inh inconclusive
CS(=O)(=O)N1CCC(OCc2noc(C3CCCO3)n2)CC1 (stereo not drawn)	none (no result: hNpr1 antagonist, Luciferase inh)
COc1ccc(-c2nccn3cc(C(=O)NCc4cccnc4)nc23)cc1	NIH3T3 tox inconclusive, hNpr1 antagonist 11.2µM | NPR1 antag cnf 24.3µM | NPR2 antag 19.3µM | FLuc inh counter inactive | GloSensor cGMP inactive

Compound activity as filed in PubChem BioAssay.
